Measured values reported in PubChem BioAssay (NCI).
This is part of a sample that, as a whole, favours compounds with a hit. Of some 79,000 tested, about 15% had one in any assay. A number with no mark means an inactive call. Calls of active or inactive are those of the source. Rule as the data show it: active = growth inhibition above about 70%; inactive = the rest.

Assays:
[1] = NCI Yeast Anticancer Drug Screen. Data for the rad52 strain (AID 147);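 also: 0% = growth of vehicle-treated control cultures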; settings: S. cerevisiae rad52 mutant growth inhibition, active compounds read high
In short: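 DNA repair-defective yeast; compound exposure; growth scored against vehicle controls.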

[2] = NCI Yeast Anticancer Drug Screen. Data for the wt1 strain (AID 149);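 also: 0% = growth of vehicle-treated wt1 cultures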; settings: S. cerevisiae wt1 strain (SPY 50644) growth inhibition, active compounds read high
In short: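 wt1 yeast, compound-treated; % growth inhibition vs vehicle control.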

[3] = NCI Yeast Anticancer Drug Screen. Data for the rad50EPP+ strain (AID 151);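 also: 0% = growth of vehicle-treated control cultures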; settings: S. cerevisiae rad50 mutant strain, active compounds read high
In short: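 rad50EPP+ yeast treated with test compounds. Readout: growth vs vehicle control.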

[4] = NCI Yeast Anticancer Drug Screen. Data for the rad50 strain (AID 155);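 also: 0% = growth of vehicle-only cultures of the same strain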; settings: S. cerevisiae rad50 strain growth inhibition, active compounds read high
In short: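 Genetically altered yeast (DNA repair pathway); compound treatment; growth inhibition vs vehicle ctrl.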

[5] = NCI Yeast Anticancer Drug Screen. Data for the mec2-1 strain (AID 157); settings: S. cerevisiae mec2-1 strain, active compounds read high
In short: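 Growth inhibition is read against vehicle-treated controls after compound exposure of the mec2-1 yeast strain, which is defective in DNA damage repair or cell cycle control.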

[6] = NCI Yeast Anticancer Drug Screen. Data for the rad14 strain (AID 159);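 also: 0% = growth of vehicle-treated control cultures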; settings: S. cerevisiae rad14 strain growth inhibition, active compounds read high
In short: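 Test compounds were applied to a repair-deficient yeast strain. Its growth was then compared with that of cultures given vehicle alone, and inhibition was expressed relative to those controls.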

[7] = NCI Yeast Anticancer Drug Screen. Data for the sgs1 mgt1 strain (AID 161);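 also: 0% = growth of cultures given vehicle only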; settings: S. cerevisiae sgs1 mgt1 strain, active compounds read high
In short: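 Percent growth inhibition was derived by comparing compound-exposed mutant yeast with vehicle-exposed cultures. The strain carries alterations in DNA damage repair.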

[8] = NCI Yeast Anticancer Drug Screen. Data for the CLN2oe strain (AID 163);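 also: 0% = growth of vehicle-only control cultures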; settings: S. cerevisiae CLN2oe strain, active compounds read high
In short: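 Compound-treated yeast; growth vs vehicle ctrl = % inhibition. Genetically altered strain (cell-cycle control).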

[9] = NCI Yeast Anticancer Drug Screen. Data for the cln2 rad14 strain (AID 165);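 also: 0% = growth equal to vehicle treated cultures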; settings: S. cerevisiae cln2 rad14 strain, active compounds read high
In short: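 Growth inhibition, relative to vehicle-treated controls, is the read-out. The test organism is a yeast strain with defined genetic alterations, cln2 rad14.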

[10] = NCI Yeast Anticancer Drug Screen. Data for the bub3 strain (AID 167); settings: S. cerevisiae bub3 mutant strain, active compounds read high
In short: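 Yeast carrying a defined mutation is treated with each compound, and growth is compared with that of vehicle-exposed cells to give inhibition.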

[11] = NCI Yeast Anticancer Drug Screen. Data for the wt2 strain (AID 169);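 also: 0% = growth of vehicle-treated yeast cultures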; settings: S. cerevisiae wt2 strain growth inhibition, active compounds read high
In short: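 Compound exposure of yeast; growth compared with vehicle controls; inhibition reported.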

[12] = NCI Yeast Anticancer Drug Screen. Data for the mlh1 strain (AID 171);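 also: 0% = growth of vehicle-treated control cultures of the same strain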; settings: S. cerevisiae mlh1 strain growth inhibition, active compounds read high
In short: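 Compounds are applied to a genetically altered yeast strain, and its growth is compared with that of vehicle-treated cultures to give percent inhibition.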

[13] = NCI Yeast Anticancer Drug Screen. Data for the sgs1 strain (AID 173);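 also: 0% = growth of vehicle-only control cultures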; settings: S. cerevisiae sgs1 mutant, active compounds read high
In short: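 Compounds applied to genetically altered yeast; growth compared with vehicle-treated cultures to give % inhibition.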

[14] = NCI Yeast Anticancer Drug Screen. Data for the mlh1 rad18 strain (AID 175); settings: S. cerevisiae mlh1 rad18 strain growth inhibition, active compounds read high
In short: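 Cells of a genetically altered yeast strain, deficient in DNA damage repair, were treated with compound. Their growth was then compared with that of vehicle-treated cultures to give inhibition.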

[15] = NCI Yeast Anticancer Drug Screen. Data for the rad18 strain (AID 177); settings: S. cerevisiae rad18 mutant growth inhibition, active compounds read high
In short: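 Compounds are applied to a repair-deficient yeast strain, and growth is compared with that of vehicle-treated cultures to give percent inhibition.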

[16] = at 5.0 µM (retest, dose inferred, filed as 0.5)
[17] = at 50.0 µM (retest, dose inferred, filed as 5.0)

Molecule Cc1onc(-c2ccccc2Cl)c1C1=N/C(=C/c2cc(Cl)cc(Cl)c2O)C(=O)O1 has a growth inhibition ([1]; at 1.2 µM) of -36%, a growth inhibition ([1]; at 3.7 µM) of -39% and a growth inhibition ([1]; at 11.0 µM) of -35%. For the same molecule, the growth inhibition ([1]; at 33.0 µM) was -42%, the growth inhibition ([1]; at 100.0 µM) was 70% (active) and the growth inhibition ([2]; at 1.2 µM) was -3%. For the same molecule, the growth inhibition ([2]; at 3.7 µM) was -26%, the growth inhibition ([2]; at 11.0 µM) was -26% and the growth inhibition ([2]; at 33.0 µM) was -16%. For the same molecule, the growth inhibition ([2]; at 100.0 µM) was 74% (active), the growth inhibition ([3]; at 1.2 µM) was -22% and the growth inhibition ([3]; at 3.7 µM) was -28%. For the same molecule, the growth inhibition ([3]; at 11.0 µM) was 3%, the growth inhibition ([3]; at 33.0 µM) was -5% and the growth inhibition ([3]; at 100.0 µM) was -25%. The growth inhibition ([4]; at 1.2 µM) was -38%, the growth inhibition ([4]; at 3.7 µM) was -32% and the growth inhibition [4, 16] was 33%. For the same molecule, the growth inhibition ([4]; at 11.0 µM) was -35%, the growth inhibition ([4]; at 33.0 µM) was 2% and the growth inhibition [4, 17] was 90% (active). For the same molecule, the growth inhibition ([4]; at 50.0 µM) was 79.3% (active), the growth inhibition ([4]; at 100.0 µM) was 69% and the growth inhibition ([5]; at 1.2 µM) was -32%. The growth inhibition ([5]; at 3.7 µM) was -35%, the growth inhibition [5, 16] was 35% and the growth inhibition ([5]; at 11.0 µM) was -39%. The growth inhibition ([5]; at 33.0 µM) was -4%, the growth inhibition [5, 17] was 90% (active) and the growth inhibition ([5]; at 50.0 µM) was 60%. For the same molecule, the growth inhibition ([5]; at 100.0 µM) was 61%, the growth inhibition ([6]; at 1.2 µM) was -51% and the growth inhibition ([6]; at 3.7 µM) was -56%. For the same molecule, the growth inhibition ([6]; at 11.0 µM) was -58%, the growth inhibition ([6]; at 33.0 µM) was -46% and the growth inhibition ([6]; at 100.0 µM) was 59%. The growth inhibition [7, 16] was -9%, the growth inhibition [7, 17] was 42% and the growth inhibition ([7]; at 50.0 µM) was 78.6% (active). For the same molecule, the growth inhibition ([8]; at 1.2 µM) was -5%, the growth inhibition ([8]; at 3.7 µM) was -19% and the growth inhibition ([8]; at 11.0 µM) was -5%. For the same molecule, the growth inhibition ([8]; at 33.0 µM) was 26%, the growth inhibition ([8]; at 100.0 µM) was 66% and the growth inhibition [9, 16] was 72% (active). For the same molecule, the growth inhibition [9, 17] was 60%, the growth inhibition ([9]; at 50.0 µM) was 71.5% (active) and the growth inhibition ([10]; at 1.2 µM) was -55%. The growth inhibition ([10]; at 3.7 µM) was -40%, the growth inhibition [10, 16] was 47% and the growth inhibition ([10]; at 11.0 µM) was -43%. For the same molecule, the growth inhibition ([10]; at 33.0 µM) was -10%, the growth inhibition [10, 17] was 65% and the growth inhibition ([10]; at 50.0 µM) was 77.2% (active). For the same molecule, the growth inhibition ([10]; at 100.0 µM) was 68%, the growth inhibition ([11]; at 1.2 µM) was -12% and the growth inhibition ([11]; at 3.7 µM) was -12%. For the same molecule, the growth inhibition ([11]; at 11.0 µM) was -18%, the growth inhibition ([11]; at 33.0 µM) was 11% and the growth inhibition ([11]; at 100.0 µM) was 62%. The growth inhibition ([12]; at 1.2 µM) was -39%, the growth inhibition ([12]; at 3.7 µM) was -42% and the growth inhibition ([12]; at 11.0 µM) was -27%. The growth inhibition ([12]; at 33.0 µM) was 3%, the growth inhibition ([12]; at 100.0 µM) was 49% and the growth inhibition ([13]; at 1.2 µM) was -19%. The growth inhibition ([13]; at 3.7 µM) was -39%, the growth inhibition ([13]; at 11.0 µM) was -23% and the growth inhibition ([13]; at 33.0 µM) was 11%. For the same molecule, the growth inhibition ([13]; at 100.0 µM) was 69%, the growth inhibition [14, 16] was 42% and the growth inhibition [14, 17] was 46%. For the same molecule, the growth inhibition ([14]; at 50.0 µM) was 75.6% (active), the growth inhibition ([15]; at 1.2 µM) was -46% and the growth inhibition ([15]; at 3.7 µM) was -50%. For the same molecule, the growth inhibition ([15]; at 11.0 µM) was -44%, the growth inhibition ([15]; at 33.0 µM) was -21% and the growth inhibition ([15]; at 100.0 µM) was 58%.
